Assay results published in PubChem BioAssay AID686978 (National Center for Advancing Translational Sciences (NCATS), 2013).
Screen size: about 420,000 compounds; about 64,000 (15%) were called active. Not shown: some 27% with an inconclusive outcome. Not all results are given here. Unmarked numbers belong to inactive results. The call rests on the fitted dose curve; in most records, active means well fitted inhibition curve with a large enough effect; inconclusive means small, poorly fitted or top-dose-only effect; inactive means flat fitted curve, though single readings scatter.

Experiment: qHTS for Inhibitors of human tyrosyl-DNA phosphodiesterase 1 (TDP1): qHTS in cells in absence of CPT; further: nearly all actives have a fitted effect of over 55% in size
Settings: DT40 Tdp1-/- hTDP1 cells, no CPT, ATP luminescence, 48 h; activity change, negative = growth inhibition: at 46.2 µM (top of the series)
Outline: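 Compound effects on proliferation are scored in DT40 Tdp1-/-;hTDP1 cells in the absence of CPT. ATP levels (CellTiter-Glo luminescence) are recorded after a ≥48 hr, 37 °C incubation.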
On the % scale 0 is the no-effect control and ±100 the full control effect; potency means the concentration at half of the fitted maximal effect.

SMILES | activity change, negative = growth inhibition | Potency
COc1ccc(NC2CCCN(C(=O)c3ccccc3-c3ncc[nH]3)C2)cc1 (centres undefined) | -7.25% | 
CCn1nc(C)cc1C(=O)N1CCCC(C(=O)c2cccc(OC)c2)C1 (centres undefined) | -29.3% | 
Cc1ccc(NC2=C(c3ccc(C(F)(F)F)cc3)C(=O)c3ccccc32)cc1F |  | 8.2 µM (active)
CC(=O)Nc1ccc(S(=O)(=O)NC(C)C(=O)OCCOc2ccc(F)cc2)cc1 (centres undefined) | -12% | 
Cc1ccc(S(=O)(=O)N(C)C)cc1NC(=O)/C=C/c1cccs1 | -25% | 
CCC(c1nnnn1Cc1ccco1)N(CCc1ccccc1)Cc1cc2ccc(OC)cc2[nH]c1=O (centres undefined) |  | 29.1 µM (active)
CNCC(O)c1ccc(O)c(O)c1 (centres undefined) | -15.9% | 
CC(=O)Nc1nc2ccccc2n1Cc1ccc(C)cc1 |  | 13 µM (active)
Cc1ccc(-c2cc(C(=O)Oc3ccccc3Cl)no2)cc1C | -1.58% | 
COc1ccc(/C=C(\C#N)C(=O)ONC2=NCCCCC2)cc1 |  | 20.6 µM (active)
CCCNC(=O)c1ccc(Cl)c(Cl)c1 | -4.07% | 
CN(c1ccc(OCC(=O)OCC(=O)Nc2cccc([N+](=O)[O-])c2)cc1)S(=O)(=O)c1ccc(F)cc1 | 6.72% | 
Cc1noc(C)c1COC(=O)COc1ccc(-c2ccccc2)cc1 | 8.63% | 
COc1ccc(CN2C3CCCC2CC(NC(=O)c2cccc(F)c2)C3)cc1 (centres undefined) | -4.72% | 
O=C(C1CCN(CC2CCCCC2)CC1)N1CCCC1 | -18.7% | 
CCC1(C)Cc2c(sc3nc(SC)nc(N)c23)CO1 (centres undefined) | -40% | 
COC(=O)c1ccccc1NC(=O)C1CCN(C(=O)N2CCOc3ccccc32)CC1 |  | 23.1 µM (active)
O=C(C(=O)N1CCOc2ccc(CN3CCN(Cc4ccccn4)CC3)cc2C1)c1ccccc1 | -22.4% | 
CCN(CCCNC(=O)C1CCN(S(=O)(=O)c2cnc[nH]2)CC1)c1ccccc1 | -18.9% | 
Cc1ccc2[nH]cc(CCCN3C(=O)c4ccccc4C3=O)c2c1 | -3.71% | 
COc1cccc(NC(=O)c2cc(S(=O)(=O)N3CCc4ccccc43)cn2C)c1 | -1.2% | 
O=C(CN1C(=O)/C(=C\c2ccc(C(F)(F)F)cc2)Sc2ccccc21)NCc1ccco1 |  | 13 µM (active)
O=C(NC1CCCCC1)c1ccc2c(=O)n(CC3CCCO3)c(=O)[nH]c2c1 (centres undefined) | -17.9% | 
O=C(NCCCN1CCOCC1)c1ccc(N2CCCC2)c([N+](=O)[O-])c1 | -9.74% | 
CC(=O)Nc1ccc(C(=O)Nc2cc(S(=O)(=O)N3CCOCC3)ccc2N2CCOCC2)cc1 | -26.5% | 
CCC(C)(C)c1ccc(Oc2ccc(NC(=O)COC(=O)C3=COCCO3)cc2)cc1 |  | 25.9 µM (active)

SMILES | activity change, negative = growth inhibition | Potency
COc1ccc(-c2nn3c(-c4ccc(OC)cc4)nnc3c3ccccc23)cc1 | 1.41% | 
C=CCN(CC=C)C(=O)COC(=O)c1n[nH]c2ccccc12 | 2.16% | 
COc1ccc(-c2n[nH]c(C)c2-c2ccccc2OC)c(O)c1 |  | 20.6 µM (active)
CCOc1cc(C(=O)OCC(=O)Nc2cccc(C)c2)ccc1OCC(=O)N1CCOCC1 | 23.9% | 
Cc1ccccc1N1CCN(C(=O)c2cccnc2)CC1 | -19.2% | 
O=C(NCCc1ccc(F)cc1)c1n[nH]c2ccccc12 | -12.6% | 
Cc1nc2sccn2c(=O)c1S(=O)(=O)NCCc1ccccc1 | -9.8% | 
CN1CCC(N(C)S(=O)(=O)c2ccc(NC(=O)c3cccc(C#N)c3)cc2)CC1 | -0.0488% | 
O=C(NCCCn1ccnc1)c1cc(Br)c(Br)s1 | -7.52% | 
CCCNC(=O)C1(C)CCN1C(=O)C1(c2ccccc2)CC1 (centres undefined) | -9.77% | 
C/C(=N\Nc1ccc(S(N)(=O)=O)cc1[N+](=O)[O-])c1cccs1 | -0.0475% | 
FCOC(C(F)(F)F)C(F)(F)F | -11.4% | 
NC(=O)c1nnsc1-c1ccc(-c2snnc2C(N)=O)cc1 | 1.83% | 
CCOC(=O)c1cnc(COc2ccccc2Cl)[nH]c1=O | -9.74% | 
COc1ccc(C(C)NC(=S)NC2CCCCC2)cc1OC (centres undefined) | -0.972% | 
CCOc1cc(/C=C(\C#N)c2nc(-c3cccs3)c(NC(C)=O)s2)ccc1O |  | 3.66 µM (active)
Cc1cc(C)cc(NC(=O)NCc2ccccn2)c1 | 19.2% | 
COC(=O)c1ccc(COc2ccc(/C=C/C(=O)c3ccc(OC)c(CSCC(=O)O)c3)cc2OC)cc1 | -10.6% | 
COc1ccc(NC(=O)N2CCCC(c3nc(-c4ccc(F)cc4)no3)C2)cc1 (centres undefined) | -18.8% | 
CC1CCCC(NC(=O)c2cc(-c3ccncc3)nc3ccccc23)C1C (centres undefined) |  | 23.1 µM (active)
NC1=NOC(=O)C1C1CCCCC1 (centres undefined) |  | 18.4 µM (active)
Cc1ccnc(SCCn2c(Br)nc3c2c(=O)[nH]c(=O)n3C)n1 | -6.34% | 
CCN1/C(=C/c2ccc3ccc(C)cc3[n+]2CC)Sc2ccccc21 |  | 2.06 µM (active)
Fc1ccc(Br)cc1/C=N/n1cnnc1 | -11.2% | 
O=C(NCc1ccc2c(c1)OCO2)c1cc(F)c(F)cc1Cl | 6.94% | 
O=C(CN1C(=O)NC2(CCCCCC2)C1=O)Nc1ccc([N+](=O)[O-])cc1 |  | 18.4 µM (active)

SMILES | activity change, negative = growth inhibition | Potency
CCCS(=O)(=O)c1c(Nc2ccccc2C)sc(C(=O)c2ccccc2)c1N |  | 16.4 µM (active)
Cc1ccc(C2=Nc3c(ccc4ccccc34)C(c3ccncc3)=NN2)cc1 |  | 11.6 µM (active)
Cc1cc(C)cc(NC(=O)CSc2ccccc2)c1 | -21.9% | 
COc1cc(CNCc2cccs2)cc(Br)c1OC | -18.6% | 
CN(CC(=O)Nc1c(Cl)cccc1Cl)C(=O)CC1OC(=O)c2ccccc21 (centres undefined) | 2.57% | 
CC(C)=NN1C(=O)c2ccccc2NC1(C)C | -4.65% | 
Cc1nc(-c2ccc(F)cc2)c(CC(=O)N(C)CC(=O)Nc2c(C)cccc2C)s1 | -0.693% | 
Cc1cccc(C)c1N1CCN(S(=O)(=O)N2CCOCC2)CC1 | -27.9% | 
COc1cc(OC)c(C(=O)Nc2ccc(N(C)C)cc2)cc1OC | -23.2% | 
Cc1cc(C)cc(NC(=O)NC2CCCCCCC2)c1 | 3.43% | 
Cc1cccc(NC(=O)CN2CCN(CC(=O)NCC3(N4CCCCC4)CCCCC3)CC2)c1C | -21% | 
COc1cc2c(cc1OC)C(Cc1cc(OC)c(OC)cc1[N+](=O)[O-])=NCC2 |  | 11.6 µM (active)
COc1ccc(Br)cc1C(=O)Nc1cccc(C)c1C | -22.7% | 
O=C(NCC(=O)N1CCC2(CC1)NCCc1[nH]cnc12)c1ccc(Br)cc1 | 15.7% | 
CC(C)C(C)(C#N)NC(=O)CSc1nc2scc(-c3ccccc3)c2c(=O)[nH]1 (centres undefined) | -17.6% | 
Cc1ccc(C)c(NC(=O)CN(C)C(=O)c2ccc3ncsc3c2)c1 | -5% | 
Cc1cccc(N2CCN(C(=O)c3cnc(N4CCCC4)nc3C)CC2)c1C |  | 20.6 µM (active)
COc1ccc(CC(=O)NC2CCSc3ccccc32)cc1OC (centres undefined) | -6.31% | 
CCCN(CCC)S(=O)(=O)c1ccc(C(=O)N2CC3CCC(CC3)C2)cc1 |  | 23.1 µM (active)
C[C@H](CO)N1C[C@H](C)[C@H](CN(C)CC2CC2)Oc2ccc(NC(=O)CCN3CCOCC3)cc2C1=O | -4.56% | 
Cc1nonc1NC(=O)c1oc2ccccc2c1C | 15.9% | 
COc1ccc(C2(C)NC(=O)N(CC(=O)c3ccc4c(c3)OCO4)C2=O)cc1 (centres undefined) | -20.5% | 
Cc1ccc(-c2nnc(SC(C)C#N)n2N)cc1 (centres undefined) | -11.7% | 
O=C1OC[C@@H]2CCCN2C(=O)[C@H](CC(=O)N(CCO)Cc2ccccc2)C/C=C\CC[C@@H]1Cc1ccc(F)cc1 |  | 18.4 µM (active)
CCC(C)(C(=O)Nc1ccccc1C)N(C(=O)CNC(C)=O)c1ccc(C)cc1 (centres undefined) | -15.5% | 
CC(C)(C)NS(=O)(=O)CC12CCC(CC1=O)C2(C)C (centres undefined) | 8.13% | 

SMILES | activity change, negative = growth inhibition | Potency
O=C(NC(=O)c1ccc(Cl)c(Cl)c1)OC1CCS(=O)(=O)C1 (centres undefined) | -4.5% | 
CC(Oc1ccc(F)cc1)C(=O)Nc1cc(S(=O)(=O)N2CCOCC2)ccc1N1CCN(C)CC1 (centres undefined) | -1.55% | 
Cc1cc(NC(=O)CSCC(=O)NC(C)c2ccccc2)no1 (centres undefined) | 4.75% | 
O=C(CSc1nnc(-c2cnccn2)n1Cc1ccco1)c1ccc(Cl)c(Cl)c1 | -17.7% | 
O=C(Nc1cccc(Cl)c1)c1cc(S(=O)(=O)N2CCCCC2)c[nH]1 | 3.97% | 
COc1ccccc1NC1=NC2(CCCC2)N=C(N)N1 | -23.7% | 
COc1ccc(C)cc1S(=O)(=O)Nc1cc2c3c(c1)CCC(=O)N3CCC2 | -20.7% | 
COc1cc(C(=O)OC(C)C(=O)NCC2CCCCC2)cc(NC(=O)c2ccco2)c1OC (centres undefined) |  | 20.6 µM (active)
Cc1ccc(N(C)C(=O)C2CCN(S(=O)(=O)c3ccc4c(c3)CCCN4C(=O)C3CCC3)CC2)cc1 |  | 16.4 µM (active)
C=CCO/N=C/C1=C(O)C(C(=O)OC)C(C)(C)CC1=O (centres undefined) | 10.2% | 
CC1O[C@@H](OC2C(O)C(C)O[C@H](OC(=O)[C@]34CCC(C)(C)C[C@H]3C3=CCC5[C@@]6(C)CC(O)C(O[C@@H]7OC(CO)C(O)[C@@H](O)[C@@H]7O)[C@@](C)(C(=O)O)C6CC[C@@]5(C)[C@]3(CO)CC4)C2O[C@H]2OC(C)[C@@H](O[C@@H]3OCC(O[C@@H]4OC(CO)C(O)[C@H](O)C4O)[C@@H](O)[C@@H]3O)[C@H](O)C2O)C(O)C(O)C1O (some centres undefined) | -0.939% | 
CC/S(CC1CC1(Cl)Cl)=N\S(=O)(=O)c1ccc(C)cc1 (centres undefined) | -13.4% | 
Nc1nnc(SCCN2C(=O)c3ccccc3S2(=O)=O)s1 | -19.8% | 
COCCCN1C(=O)C(=O)/C(=C(/O)c2ccc3c(c2)CC(C)O3)C1c1cccnc1 (centres undefined) | -3.28% | 
CC1=C(C(=O)N2CCOCC2)CC(CC(=O)NCc2ccco2)C(=O)N1Cc1ccc(F)cc1 (centres undefined) | -16.3% | 
O=C(O)CCCC(=O)N1N=C(c2ccco2)CC1c1ccco1 (centres undefined) | -3.36% | 
O=C(c1cccs1)C1C(c2ccc(Br)cc2)NC(=S)NC1(O)C(F)(F)F (centres undefined) | -27.6% | 
CCOC(=O)CCCNC(=O)COC(=O)c1cc(Br)c(Br)s1 | -23.2% | 
CCOC(=O)C1C(=O)OC2(CCCC2)C1C(=O)OCC (centres undefined) | 4.25% | 
CC1CCCCN1CC(=O)NCc1ccc2c(c1)OCO2 (centres undefined) | -10.4% | 
CCC(=O)Nc1cccc(NC(=O)CSc2nnnn2C2CCCC2)c1 | -14.2% | 
CCCNC(=O)c1cc(C2CCCCN2S(=O)(=O)c2cn(C)cn2)on1 (centres undefined) | -8.48% | 
CCOC(=O)C1=C(O)/C(=C/c2ccc(OCC(=O)Nc3ccc(C)cc3)cc2)N=C1C | -4.71% | 
O=C(c1ccc(F)cc1)C1CCN(CCCCc2ccccc2)CC1 |  | 26.6 µM (active)
CC(OC(=O)c1cccnc1Cl)C(=O)NC1CCCCC1 (centres undefined) | 0.257% | 
COC(=O)c1ccccc1Oc1c(F)c(F)nc(N2CCOCC2)c1F | -5.44% | 
